PubChem BioAssay (Tox21)
Unmarked numbers belong to inactive results. Inconclusive results are not listed. Entries that show only a call come without a potency. Activity calls are given as the source filed them. Unless noted, calls come from the whole dose curve.

Key:
[1] = biological target: Estrogen receptor (Homo sapiens) (UniProt P03372); assay: qHTS assay to identify small molecule agonists of the estrogen receptor alpha (ER-alpha) signaling pathway in the presence of an antagonist (AID 1259383); note: nearly all actives have a fitted effect of over 15% in size; note: potency is the fitted concentration of half-maximal effect
In short: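 Agonist-mode confirmation in the presence of the ER antagonist ICI-182,780 at 10.0nM final. Breast-derived VM7Luc4E2 reporter cells were exposed to compounds for 22hr, and ERE-driven luciferase was quantified by luminescence.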

[2] = qHTS assay to identify small molecule agonists or antagonists of the thyroid stimulating hormone receptor (TSHR) signaling pathway - wild type cell line counter screen (AID 1259384)
In short: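 Counter screen in untransfected Hek293: compounds (15-point titration, triplicate) plus phosphodiesterase inhibitor Ro20-1724 added after 18 h plating; 30 min RT. Intracellular cAMP via competitive d2/cryptate immunoassay, 1 h incubation.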

[3] = biological target: Thyrotropin receptor (Homo sapiens) (UniProt P16473); assay: qHTS assay to identify small molecule antagonists of the thyroid stimulating hormone receptor (TSHR) signaling pathway (AID 1259385); note: nearly all actives have a fitted effect of over 20% in size
In short: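 Antagonist mode: compound-treated TSHR-expressing HEK293 cells were stimulated with 1.5 ng/mL TSH (final) in presence of Ro20-1724 for 30 min at RT. HTRF cAMP detection after 1 h; each compound tested at 15 concentrations, triplicate.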

[4] = qHTS assay to identify small molecule antagonists of the estrogen receptor beta (ER-beta) signaling pathway - cell viability counter screen (AID 1259382; active = well fitted curve in the direction sought with a large enough effect in the repeat runs; an effect the other way counts as inactive or inconclusive; note: nearly all actives have a fitted effect of over 55% in size; note: potency is the fitted concentration of half-maximal effect;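 for activity change, negative = cytotoxicity: HEK293T cells carrying ER-beta-UAS-bla reporter stimulated with estradiol; series mostly up to about 92 µM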)
In short: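 Cytotoxicity counter screen multiplexed with the beta-lactamase antagonist assay: GripTite HEK293T ER-beta-bla cells were treated 16 hr with test chemicals in the presence of 1nM 17-beta-estradiol, and viability was measured by CellTiter-Glo.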

[5] = qHTS assay to identify small molecule agonists of the estrogen receptor alpha (ER-alpha) signaling pathway in the presence of an antagonist - cell viability counter screen (AID 1259386; active = well fitted curve in the direction sought with a large enough effect in the repeat runs; an effect the other way counts as inactive or inconclusive;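 note: cells exposed to compounds for 22 h at 37 °C before the viability read; nearly all actives have a fitted effect of over 30% in size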; note: potency is the fitted concentration of half-maximal effect; for activity change, negative = cytotoxicity: series mostly up to about 92 µM)
In short: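 Cytotoxicity was measured in parallel with the ERE-luciferase agonist screen, in the same wells. The cells were VM7Luc4E2, which endogenously express ER-alpha, and treatment was with compounds plus 10.0nM ICI-182,780 for 22hr.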

[6] = biological target: Progesterone receptor (Homo sapiens) (UniProt P06401); assay: qHTS assay to identify small molecule agonists of the progesterone receptor (PR) signaling pathway (AID 1346784); note: nearly all actives have a fitted effect of over 30% in size; note: potency is the fitted concentration of half-maximal effect
In short: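 PR-UAS-bla HEK 293T cells (beta-lactamase reporter under UAS) in 2% charcoal-stripped FBS, dosed with 23 nL compound after 6 hr, incubated 16hr at 37C. LiveBLAzer B/G FRET substrate added, fluorescence read after 2 hours.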

[7] = qHTS assay to identify small molecule agonists of the estrogen receptor beta (ER-beta) signaling pathway - cell viability counter screen (AID 1259380; active = well fitted curve in the direction sought with a large enough effect in the repeat runs; an effect the other way counts as inactive or inconclusive; note: nearly all actives have a fitted effect of over 30% in size; note: potency is the fitted concentration of half-maximal effect)
In short: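 Cytotoxicity is measured in parallel with the reporter screen: after 16 hr compound exposure at 37C and a 2 hr LiveBLAzer step, CellTiter-Glo is added to the same ER-beta-UAS-bla HEK293T wells and luminescence read after 30 min.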

[8] = biological target: Androgen receptor (Homo sapiens) (UniProt P10275); assay: qHTS assay to identify small molecule agonists of the androgen receptor (AR) signaling pathway in the presence of an antagonist (AID 1259381); note: nearly all actives have a fitted effect of over 15% in size
In short: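 Agonist-mode confirmation screen: human MDA-kb2 cells stably expressing luciferase under an MMTV promoter bearing AR and GR response elements, co-treated with 3.0uM nilutamide (final). Luminescence measured after 16hr compound incubation.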

Thyrotropin receptor (Homo sapiens), sequence (P16473 whole entry, looked up): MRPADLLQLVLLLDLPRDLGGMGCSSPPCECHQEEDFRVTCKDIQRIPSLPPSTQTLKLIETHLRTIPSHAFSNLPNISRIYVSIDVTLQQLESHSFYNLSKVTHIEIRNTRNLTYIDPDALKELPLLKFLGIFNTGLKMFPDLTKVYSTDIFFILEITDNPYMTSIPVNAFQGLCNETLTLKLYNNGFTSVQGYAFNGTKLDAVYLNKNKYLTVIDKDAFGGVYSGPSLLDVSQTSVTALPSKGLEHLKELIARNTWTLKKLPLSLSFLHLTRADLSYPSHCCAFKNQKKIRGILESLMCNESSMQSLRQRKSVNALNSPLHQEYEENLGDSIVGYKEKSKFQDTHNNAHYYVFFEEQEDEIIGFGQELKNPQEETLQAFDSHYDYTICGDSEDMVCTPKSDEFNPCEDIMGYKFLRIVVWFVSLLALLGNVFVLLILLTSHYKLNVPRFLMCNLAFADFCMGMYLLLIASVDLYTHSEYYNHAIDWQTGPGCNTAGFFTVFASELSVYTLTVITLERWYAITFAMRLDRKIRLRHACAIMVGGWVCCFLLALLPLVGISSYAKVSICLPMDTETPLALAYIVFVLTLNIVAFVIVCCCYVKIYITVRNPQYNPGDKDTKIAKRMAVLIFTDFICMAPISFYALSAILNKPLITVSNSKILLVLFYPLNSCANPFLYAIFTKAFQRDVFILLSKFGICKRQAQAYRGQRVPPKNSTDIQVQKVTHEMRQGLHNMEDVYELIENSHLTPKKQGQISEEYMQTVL
Estrogen receptor (Homo sapiens), sequence (P03372 whole entry, looked up): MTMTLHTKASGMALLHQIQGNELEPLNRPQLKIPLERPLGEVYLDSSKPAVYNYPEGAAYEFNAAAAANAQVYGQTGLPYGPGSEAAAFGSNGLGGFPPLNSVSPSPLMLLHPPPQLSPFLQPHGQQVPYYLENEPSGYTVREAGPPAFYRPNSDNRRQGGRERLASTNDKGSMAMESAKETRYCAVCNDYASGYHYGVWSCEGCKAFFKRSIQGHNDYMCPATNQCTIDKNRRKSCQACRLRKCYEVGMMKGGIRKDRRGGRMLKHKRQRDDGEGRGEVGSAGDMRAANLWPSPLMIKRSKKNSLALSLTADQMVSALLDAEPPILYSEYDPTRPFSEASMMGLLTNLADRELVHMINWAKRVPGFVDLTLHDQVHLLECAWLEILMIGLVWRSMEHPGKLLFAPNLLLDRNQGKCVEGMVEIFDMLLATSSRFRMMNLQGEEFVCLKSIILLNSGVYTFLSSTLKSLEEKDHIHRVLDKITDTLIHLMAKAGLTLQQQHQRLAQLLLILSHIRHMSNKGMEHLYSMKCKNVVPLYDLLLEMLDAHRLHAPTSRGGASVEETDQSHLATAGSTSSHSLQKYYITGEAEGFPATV
Androgen receptor (Homo sapiens), sequence (P10275 whole entry, looked up): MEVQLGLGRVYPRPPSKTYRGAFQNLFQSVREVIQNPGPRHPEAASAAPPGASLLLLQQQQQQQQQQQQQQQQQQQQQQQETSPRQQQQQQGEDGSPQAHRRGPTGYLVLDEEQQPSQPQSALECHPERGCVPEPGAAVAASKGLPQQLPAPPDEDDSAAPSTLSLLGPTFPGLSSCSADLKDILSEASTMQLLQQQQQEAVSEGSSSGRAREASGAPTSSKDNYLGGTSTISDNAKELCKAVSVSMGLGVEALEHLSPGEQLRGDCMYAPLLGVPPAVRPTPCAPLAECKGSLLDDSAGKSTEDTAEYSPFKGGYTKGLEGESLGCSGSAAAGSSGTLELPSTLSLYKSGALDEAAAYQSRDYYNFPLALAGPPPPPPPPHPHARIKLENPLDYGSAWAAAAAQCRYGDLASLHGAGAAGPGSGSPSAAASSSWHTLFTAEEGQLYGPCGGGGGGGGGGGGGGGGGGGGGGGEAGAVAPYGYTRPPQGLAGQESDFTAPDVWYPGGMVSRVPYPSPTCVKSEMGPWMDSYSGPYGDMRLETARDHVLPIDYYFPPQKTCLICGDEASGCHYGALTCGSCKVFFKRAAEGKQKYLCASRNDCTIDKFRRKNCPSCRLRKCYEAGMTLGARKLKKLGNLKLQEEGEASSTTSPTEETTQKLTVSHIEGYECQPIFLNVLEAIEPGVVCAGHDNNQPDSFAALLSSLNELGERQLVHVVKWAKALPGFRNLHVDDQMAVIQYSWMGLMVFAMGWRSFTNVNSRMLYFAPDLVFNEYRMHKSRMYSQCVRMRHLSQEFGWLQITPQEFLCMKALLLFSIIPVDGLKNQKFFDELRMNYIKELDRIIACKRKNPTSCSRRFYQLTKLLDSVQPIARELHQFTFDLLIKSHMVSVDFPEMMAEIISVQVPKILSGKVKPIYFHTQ
Progesterone receptor (Homo sapiens), sequence (P06401 whole entry, looked up): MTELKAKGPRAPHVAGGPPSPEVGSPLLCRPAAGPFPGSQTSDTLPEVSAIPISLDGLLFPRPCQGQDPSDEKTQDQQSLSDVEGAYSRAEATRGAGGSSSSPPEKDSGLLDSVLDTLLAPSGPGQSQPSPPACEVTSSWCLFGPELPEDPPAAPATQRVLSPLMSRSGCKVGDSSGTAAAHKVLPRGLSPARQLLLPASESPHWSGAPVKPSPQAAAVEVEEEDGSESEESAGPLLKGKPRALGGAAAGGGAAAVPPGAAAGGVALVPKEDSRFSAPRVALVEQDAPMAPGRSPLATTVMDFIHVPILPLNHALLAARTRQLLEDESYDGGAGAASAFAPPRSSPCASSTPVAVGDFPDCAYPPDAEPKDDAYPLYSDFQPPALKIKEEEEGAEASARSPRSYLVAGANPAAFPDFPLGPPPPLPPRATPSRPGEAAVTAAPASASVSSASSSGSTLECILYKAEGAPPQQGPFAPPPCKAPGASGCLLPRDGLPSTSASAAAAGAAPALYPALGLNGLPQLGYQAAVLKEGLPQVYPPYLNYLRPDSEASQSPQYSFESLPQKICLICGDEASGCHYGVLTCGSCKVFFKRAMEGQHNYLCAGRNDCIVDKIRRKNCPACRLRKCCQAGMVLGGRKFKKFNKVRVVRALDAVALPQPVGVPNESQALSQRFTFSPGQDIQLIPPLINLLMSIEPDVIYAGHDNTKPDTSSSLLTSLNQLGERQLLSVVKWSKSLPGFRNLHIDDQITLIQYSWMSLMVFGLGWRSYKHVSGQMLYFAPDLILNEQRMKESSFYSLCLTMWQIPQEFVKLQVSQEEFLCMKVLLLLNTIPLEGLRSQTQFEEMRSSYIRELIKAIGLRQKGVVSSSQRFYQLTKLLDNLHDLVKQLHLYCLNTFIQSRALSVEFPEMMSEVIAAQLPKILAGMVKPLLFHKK

CCc1oc2ccccc2c1C(=O)c1cc(I)c(O)c(I)c1
Potency [1]: inactive
outcome [2]: inactive
Potency [3]: inactive

CC(C)(C)c1ccc(C(O)CCCN2CCC(C(O)(c3ccccc3)c3ccccc3)CC2)cc1 (stereo not given)
Potency [4]: inactive
Potency [1]: inactive
outcome [2]: inactive
Potency [5]: inactive
Potency [6]: inactive

O=C(O)c1cc(O)c2ccccc2c1O
Potency [7]: 30.6 µM (active)
Potency [1]: inactive
outcome [2]: inactive
Potency [5]: 27.3 µM (active)
Potency [6]: inactive

O=c1[nH]c(=O)n([C@H]2C[C@H](O)[C@@H](CO)O2)cc1F
Potency [7]: 0.15 µM (active)
Potency [1]: inactive
outcome [2]: inactive
Potency [3]: inactive
Potency [5]: inactive
Potency [6]: inactive

CCC(CC)(CC(=O)Nc1cccc(/C=C/c2nc(C3CCC3)cs2)c1)C(=O)O
Potency [7]: 7.5 µM (active)
Potency [5]: inactive
Potency [6]: inactive

CC1=Nc2ccccc2C1(C)C
Potency [7]: inactive
Potency [4]: inactive
outcome [2]: inactive
Potency [5]: inactive
Potency [6]: inactive

O=C1OC2(c3ccc(O)cc3Oc3cc(O)ccc32)c2ccc(N=C=S)cc21
Potency [7]: inactive
Potency [4]: inactive
outcome [2]: inactive
Potency [3]: inactive
Potency [5]: inactive
Potency [6]: 0.879 µM (active)

O=C(O)CN(CCN(CC(=O)O)CC(=O)O)CC(=O)O
activity change, negative = cytotoxicity [7]: 0.439% [at 3.32 µM]
activity change, negative = cytotoxicity [4]: 2.74% [at 3.27 µM]
cAMP activity change [2]: -0.412% [at 3.27 µM]
activity change, negative = inhibition [3]: 1.34% [at 3.27 µM]
activity change, negative = cytotoxicity [5]: 0.548% [at 3.27 µM]
Potency [6]: 0.0097 µM (active)

COc1ccc(-c2coc3cc(O)ccc3c2=O)cc1
Potency [7]: inactive
Potency [4]: inactive
Potency [1]: 1.09 µM (active)
outcome [2]: inactive
Potency [5]: inactive
Potency [6]: inactive

O=C(Oc1ccccc1)Oc1ccccc1
Potency [7]: inactive
Potency [4]: inactive
Potency [1]: inactive
outcome [2]: inactive
Potency [5]: inactive
Potency [6]: inactive

CN1CCN(Cc2cc(-c3ccc4[nH]c(=O)oc4c3)co2)[C@@H](c2ccc(F)cc2)C1
Potency [7]: 13.2 µM (active)
Potency [4]: inactive
Potency [1]: inactive
outcome [2]: inactive
Potency [3]: inactive
Potency [6]: inactive

CC1(C)[C@@H](O)CC[C@]2(C)[C@H]3C(=O)C=C4[C@@H]5C[C@@](C)(C(=O)O)CC[C@]5(C)CC[C@@]4(C)[C@]3(C)CC[C@@H]12
outcome [8]: inactive
Potency [4]: inactive
Potency [1]: inactive
outcome [2]: inactive
Potency [5]: inactive

CCCNCCC
Potency [4]: inactive
outcome [2]: inactive
Potency [3]: inactive
Potency [5]: inactive
Potency [6]: inactive

COC(=O)Nc1nc2ccc(C(=O)c3ccccc3)cc2[nH]1
Potency [7]: inactive
outcome [8]: inactive
Potency [4]: inactive
Potency [1]: inactive
outcome [2]: inactive
Potency [5]: inactive
Potency [6]: inactive

Oc1cc(Cl)cc(Cl)c1Cl
Potency [7]: 31.4 µM (active)
Potency [4]: inactive
Potency [1]: inactive
Potency [3]: inactive

C[Si](Cl)(c1ccccc1)c1ccccc1
Potency [7]: inactive
Potency [4]: inactive
Potency [1]: inactive
Potency [5]: inactive

Cc1cc(C(C#N)c2ccc(Cl)cc2)c(Cl)cc1NC(=O)c1cc(I)cc(I)c1O (stereo not given)
Potency [7]: 11.9 µM (active)
Potency [4]: 23.7 µM (active)
Potency [1]: inactive

CC[N+](CC)(CC)CCOc1ccc(/C=C/c2ccccc2)cc1
Potency [4]: inactive
Potency [1]: inactive
outcome [2]: inactive
Potency [3]: inactive
Potency [5]: inactive
Potency [6]: inactive

O=S(=O)(O)c1ccccc1/C=C/c1ccc(-c2ccc(/C=C/c3ccccc3S(=O)(=O)O)cc2)cc1
Potency [7]: inactive
Potency [4]: inactive
Potency [1]: inactive
outcome [2]: inactive

CC(C)=CCNc1ncnc2c1ncn2[C@@H]1O[C@H](CO)[C@@H](O)[C@H]1O
Potency [7]: 13.3 µM (active)
outcome [8]: inactive
Potency [4]: 11.9 µM (active)
Potency [1]: inactive
Potency [3]: inactive
Potency [5]: inactive
Potency [6]: inactive

C/C=C/C=C/COC(=O)C(C)C
Potency [7]: inactive
Potency [4]: inactive
outcome [2]: inactive
Potency [3]: inactive
Potency [5]: inactive
Potency [6]: inactive

CCOC(=O)c1ccc(C2CCC(NC[C@H](O)COc3ccc(O)c(NS(C)(=O)=O)c3)CC2)cc1 (stereo not given in full)
Potency [7]: 50.2 µM (active)
Potency [5]: inactive
Potency [6]: inactive

ClCCl
Potency [7]: inactive
outcome [8]: inactive
Potency [4]: inactive
Potency [1]: inactive
Potency [5]: inactive
Potency [6]: inactive

COC(=O)C1=C(C)NC(C)=C(C(=O)OCCN2CCN(C(c3ccccc3)c3ccccc3)CC2)C1c1cccc([N+](=O)[O-])c1 (stereo not given)
Potency [7]: inactive
Potency [4]: inactive
Potency [1]: inactive
outcome [2]: inactive
Potency [5]: inactive
Potency [6]: inactive

O=c1c(O)c(-c2ccc(O)cc2O)oc2cc(O)cc(O)c12
Potency [7]: inactive
Potency [4]: inactive
Potency [1]: inactive
Potency [6]: inactive

Cc1c(C)c2c(c(C)c1OC(=O)c1cccnc1)CC[C@@](C)(CCC[C@H](C)CCC[C@H](C)CCCC(C)C)O2
Potency [7]: inactive
Potency [4]: inactive
Potency [1]: inactive
outcome [2]: inactive
Potency [3]: inactive
Potency [5]: inactive
Potency [6]: inactive

CCC(C)[O-].CCC(C)[O-].CCOC(=O)/C=C(/C)[O-].[Al+3]
Potency [7]: inactive
Potency [4]: inactive
outcome [2]: inactive
Potency [3]: inactive
Potency [5]: inactive
Potency [6]: inactive

O=c1[nH]c2ccccc2n1CCCN1CCN(C(c2ccccc2)c2ccccc2)CC1
Potency [7]: 11.9 µM (active)
outcome [2]: inactive
Potency [5]: inactive
Potency [6]: inactive

Oc1c(I)cc(Cl)c2cccnc12
outcome [8]: inactive
Potency [6]: inactive

c1ccsc1
Potency [7]: inactive
outcome [8]: inactive
Potency [4]: inactive
Potency [1]: inactive
outcome [2]: inactive
Potency [5]: inactive
Potency [6]: inactive

CCCc1ccc(OCC(=O)N2CCN(C(=O)COc3ccc(CCC)cc3OC)CC2)c(OC)c1
outcome [8]: inactive
Potency [4]: inactive
Potency [1]: inactive
outcome [2]: inactive
Potency [5]: inactive
Potency [6]: inactive

CN(C)Cc1cc(C(C)(C)C)c(O)c(C(C)(C)C)c1
outcome [2]: inactive
Potency [5]: inactive
Potency [6]: inactive

S=C([S-])NCCNC(=S)[S-].S=C([S-])NCCNC(=S)[S-].[Mn+2].[Zn+2]
Potency [4]: inactive
outcome [2]: inactive
Potency [3]: inactive
Potency [5]: inactive
Potency [6]: inactive

OCCN1CCN(CCCN2c3ccccc3Sc3ccc(C(F)(F)F)cc32)CC1
Potency [7]: 26.6 µM (active)
Potency [4]: 21.1 µM (active)
Potency [1]: inactive
outcome [2]: inactive
Potency [5]: inactive
Potency [6]: inactive

CN1CCCCC1CCN1c2ccccc2Sc2ccc(S(C)=O)cc21 (stereo not given)
Potency [1]: inactive
outcome [2]: inactive
Potency [5]: inactive
Potency [6]: inactive

OC1CCCc2ccccc21 (stereo not given)
Potency [7]: inactive
Potency [4]: inactive
Potency [1]: inactive
Potency [3]: inactive
Potency [5]: inactive
Potency [6]: inactive

CC(C)(C)c1csc(-c2cc3cc(OCc4ccccc4CC(=O)O)ccc3o2)n1
Potency [7]: 4.86 µM (active)
Potency [4]: 27.3 µM (active)
Potency [1]: inactive
outcome [2]: inactive
Potency [5]: inactive

C#Cc1ccc(-c2ccccc2F)cc1
Potency [7]: inactive
Potency [4]: inactive
Potency [1]: inactive
outcome [2]: inactive
Potency [3]: inactive
Potency [5]: inactive
Potency [6]: inactive

COC1=C(OC)C(=O)C(CCCCCCCCCCO)=C(C)C1=O
Potency [7]: 23.7 µM (active)
outcome [8]: inactive
Potency [4]: 23.7 µM (active)
Potency [1]: inactive
Potency [6]: inactive
